Laboratory results: PubChem BioAssay (NCI)
Values joined by “and” are separate entries in the source; they are usually repeats but may differ in a detail not shown here. Identical values can stand only once. Compounds without any hit were thinned out: in the full panel of roughly 83,000, 20% have a hit.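 Single-dose data. Exposure time 48 hours. Values below 10 considered active.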 Active and inactive are the calls of the source.

Experiments:
Experiment in all cases: NCI-60 one-dose screen, 48 h (100 = growth as untreated, 0 = no growth, -100 = all killed)
T-47D breast = tested on: T-47D breast
BT-549 breast = tested on: BT-549 breast
MDA-MB-435 melanoma = tested on: MDA-MB-435 melanoma
SW-620 colon = tested on: SW-620 colon
MCF7 breast = tested on: MCF7 breast
HCT-116 colon = tested on: HCT-116 colon
HCC-2998 colon = tested on: HCC-2998 colon
KM12 colon = tested on: KM12 colon

Measured: growth

COc1ccc(C(=O)/C=C/c2ccc(OCc3cccc(C(F)(F)F)c3)c(OC)c2)cc1OC
active: BT-549 breast; 100 µM -41.3% | SW-620 colon; 100 µM 6.75% | MCF7 breast; 100 µM 6.42% | HCT-116 colon; 100 µM 3.91%
inactive: T-47D breast; 10 µM 54.2% | T-47D breast; 100 µM 11.3% | BT-549 breast; 10 µM 95.2% | MDA-MB-435 melanoma; 10 µM 86.3% | MDA-MB-435 melanoma; 100 µM 12% | SW-620 colon; 10 µM 59.1% | MCF7 breast; 10 µM 40% | HCT-116 colon; 10 µM 52.3% | HCC-2998 colon; 10 µM 105% | HCC-2998 colon; 100 µM 10.8% | KM12 colon; 10 µM 72.5% | KM12 colon; 100 µM 12.4%

CC1(Cc2ccccc2)CC2=C(C(=O)O1)C(c1ccccc1)NC(=O)N2 (stereo not given)
inactive: T-47D breast; 10 µM unless noted 97% | BT-549 breast; 10 µM unless noted 104% | MDA-MB-435 melanoma; 10 µM unless noted 99.4% | SW-620 colon; 10 µM unless noted 106% | MCF7 breast; 10 µM unless noted 105% | HCT-116 colon; 10 µM unless noted 86.9% | HCC-2998 colon; 10 µM unless noted 94.9% | KM12 colon; 10 µM unless noted 107%

CCC(=C(c1ccc(OCCCN(C)C)cc1)c1ccc(OCCCN(C)C)cc1)c1ccc(Cl)cc1
active: T-47D breast; 10 µM unless noted -66.8% | BT-549 breast; 10 µM unless noted -92.6% | MDA-MB-435 melanoma; 10 µM unless noted -95.5% | SW-620 colon; 10 µM unless noted -73.7% | MCF7 breast; 10 µM unless noted -79.2% | HCT-116 colon; 10 µM unless noted -94% | HCC-2998 colon; 10 µM unless noted -80.8% | KM12 colon; 10 µM unless noted -78.7%

COc1ccc(C(=O)/C=C/c2ccc(OCc3ccc(Cl)cc3)cc2)cc1OC
active: SW-620 colon; 100 µM 9.15% | MCF7 breast; 100 µM 9.31% | HCT-116 colon; 100 µM -25.8%
inactive: T-47D breast; 10 µM 73.8% | T-47D breast; 100 µM 41.5% | BT-549 breast; 10 µM 115% | BT-549 breast; 100 µM 22% | MDA-MB-435 melanoma; 10 µM 90.7% | MDA-MB-435 melanoma; 100 µM 43.7% | SW-620 colon; 10 µM 103% | MCF7 breast; 10 µM 84.2% | HCT-116 colon; 10 µM 90.2% | HCC-2998 colon; 10 µM 101% | HCC-2998 colon; 100 µM 44% | KM12 colon; 10 µM 90.7% | KM12 colon; 100 µM 21.4%

O=C(O)C1C2CCC1C(O)C2 (stereo not given)
inactive: T-47D breast; 10 µM unless noted 92.3% and 97.4% | BT-549 breast; 10 µM unless noted 98.2% and 97.1% | MDA-MB-435 melanoma; 10 µM unless noted 106% | SW-620 colon; 10 µM unless noted 107% and 113% | MCF7 breast; 10 µM unless noted 92% and 97.8% | HCT-116 colon; 10 µM unless noted 100% and 101% | HCC-2998 colon; 10 µM unless noted 99.9% and 101% | KM12 colon; 10 µM unless noted 107% and 98.7%

CN(C)CCNc1ncc(F)c(-c2cnc3cc(-c4cnn(C)c4)ccn23)n1
inactive: T-47D breast; 0.005 µM 110% | T-47D breast; 30 µM 81.7% | BT-549 breast; 0.005 µM 97.8% | BT-549 breast; 30 µM 69.4% | MDA-MB-435 melanoma; 0.005 µM 101% | MDA-MB-435 melanoma; 30 µM 43.1% | SW-620 colon; 0.005 µM 103% | SW-620 colon; 30 µM 25.7% | MCF7 breast; 0.005 µM 93.9% | MCF7 breast; 30 µM 49.5% | HCT-116 colon; 0.005 µM 100% | HCT-116 colon; 30 µM 24.3% | HCC-2998 colon; 0.005 µM 116% | HCC-2998 colon; 30 µM 54.5% | KM12 colon; 0.005 µM 87.8% | KM12 colon; 30 µM 10.7%

O=C1C(N2CCOCC2)=C(I)C(=O)c2ncccc21
inactive: T-47D breast; 10 µM unless noted 53.7% | BT-549 breast; 10 µM unless noted 87.1% | SW-620 colon; 10 µM unless noted 69.2% | MCF7 breast; 10 µM unless noted 41.3% | HCT-116 colon; 10 µM unless noted 49.4% | HCC-2998 colon; 10 µM unless noted 86.8% | KM12 colon; 10 µM unless noted 91.8%
active: MDA-MB-435 melanoma; 10 µM unless noted -69.4%

Clc1ccc2c(NCCN3CCN(c4ccnc(N5CCCC5)n4)CC3)ccnc2c1
inactive: BT-549 breast; 10 µM unless noted 75.8% | MDA-MB-435 melanoma; 10 µM unless noted 15.2% | SW-620 colon; 10 µM unless noted 12.9% | MCF7 breast; 10 µM unless noted 12.3% | KM12 colon; 10 µM unless noted 54.3%
active: T-47D breast; 10 µM unless noted 2.2% | HCT-116 colon; 10 µM unless noted 4.45% | HCC-2998 colon; 10 µM unless noted 0.613%

Cc1cccc(-c2nnc(SCC(=O)Nc3ncc(Cc4ccccc4)s3)n2N2C(=O)CSC2=S)c1
inactive: T-47D breast; 10 µM unless noted 43.8% | BT-549 breast; 10 µM unless noted 78.5% | MDA-MB-435 melanoma; 10 µM unless noted 48.5% | SW-620 colon; 10 µM unless noted 49.6% | MCF7 breast; 10 µM unless noted 56.2% | HCT-116 colon; 10 µM unless noted 25% | HCC-2998 colon; 10 µM unless noted 70.9% | KM12 colon; 10 µM unless noted 71.7%

CCNC(=O)Oc1ccc(/C(=C(/C)Cc2ccc(OC)cc2)c2ccc(OCCN(CC)CC)cc2)cc1
inactive: T-47D breast; 10 µM unless noted 27.4% | BT-549 breast; 10 µM unless noted 80.5% | MDA-MB-435 melanoma; 10 µM unless noted 40.5% | SW-620 colon; 10 µM unless noted 45.2% | MCF7 breast; 10 µM unless noted 18.3% | HCT-116 colon; 10 µM unless noted 30.9% | HCC-2998 colon; 10 µM unless noted 59.7% | KM12 colon; 10 µM unless noted 62.2%

O=C(CN1C(=O)S/C(=C\C(Cl)=C\c2ccccc2)C1=O)NC1C=CS(=O)(=O)C1 (stereo not given)
inactive: MCF7 breast; 10 µM unless noted 11.1% | HCC-2998 colon; 10 µM unless noted 65.6% | KM12 colon; 10 µM unless noted 16.4%
active: T-47D breast; 10 µM unless noted 4.56% | BT-549 breast; 10 µM unless noted 2.33% | MDA-MB-435 melanoma; 10 µM unless noted -31.4% | SW-620 colon; 10 µM unless noted -36.4% | HCT-116 colon; 10 µM unless noted -62.3%

CN(C)CCCn1c2nc(=O)[nH]c(=O)c-2nc2cc(Cl)c(Cl)cc21
inactive: T-47D breast; 10 µM unless noted 34.8% | BT-549 breast; 10 µM unless noted 113% | MDA-MB-435 melanoma; 10 µM unless noted 106% | SW-620 colon; 10 µM unless noted 13.6% | HCC-2998 colon; 10 µM unless noted 91.6% | KM12 colon; 10 µM unless noted 57.5%
active: MCF7 breast; 10 µM unless noted 4.93% | HCT-116 colon; 10 µM unless noted -18.5%
